The structures appear in SMILES notation. ± gives the standard deviation.

This experiment has as its system RAW-Dual (murine macrophage reporter line). Kind of experiment: IRF reporter (Lucia luciferase) activity fold change vs agonist alone; higher = enhanced IRF activity. Conditions: modulator concentration 10 µM; agonist: 3'3'-cGAMP 10 ug/mL. The method in brief: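 RAW-Dual murine macrophage reporter cells were plated at 50 000 per well in 384-well plates, pin-transferred compound to 10 μM final, and pre-incubated for 1 hour at 37 °C before a PRR agonist was added and the cells incubated overnight. NF-κB activity was read from supernatant SEAP with QUANTI-Blue at 620 nm absorbance, and IRF activity from Lucia luciferase with QUANTI-Luc by luminescence. Each signal was expressed as fold change by dividing by the mean agonist-only control on the same plate. Two replicate plates were averaged, with errors obtained by propagation.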
Consider `CCCCNCCCCOc1ccc(C)cc1C(C)(C)C`, for which the IRF reporter was determined as 0.0798 ± 0.034. In the case of `Brc1ccc(-c2cc(-c3ccccc3)nc(N3CCOCC3)n2)cc1`, the IRF reporter turned out to be 0.977 ± 0.059. For `O=C(c1ccc(Cl)cc1)c1ccc(N2CCOCC2)c([N+](=O)[O-])c1`, the IRF reporter was 1.11 ± 0.027. For `CC1CCN(c2nccnc2Oc2ccc(C(=O)N3CCN(c4ccc(F)cc4)CC3)cc2)CC1`, the IRF reporter is 0.684 ± 0.032. Turning to `Oc1c2c(nc3cc(-c4ccc(Br)cc4)nn13)CCS2`, the IRF reporter is 0.857 ± 0.03. In the case of `Cc1nn2c(=O)c(Cc3ccccc3)c(C)[nH]c2c1-c1ccccc1` it was 1.09 ± 0.057. Consider `CNCCC[C@]12CC[C@H](c3ccccc31)c1ccccc12` [Prestw-346], for which the IRF reporter came out at 1.12 ± 0.07. Consider `CC(N)c1ccc(Nc2ncc3cc(-c4ccncc4)ccc3n2)cc1.Cl.Cl.Cl` (stereo not given), for which the IRF reporter was determined as 0.173 ± 0.014. With `CCOc1ccc(S(=O)(=O)NC(C)(C)C)cc1C`, the IRF reporter was found to be 0.971 ± 0.044. As to `Cc1oncc1C(=O)Nc1ccc(C(F)(F)F)cc1`, the IRF reporter turned out to be 1.31 ± 0.045. Turning to `O=C(O)c1ccccc1`, the IRF reporter was 0.933 ± 0.029. Take `CC(C)(C)C(O)/C=C/c1ccc2c(c1)OCO2` (stereo not given): the IRF reporter was determined as 0.45 ± 0.029. Take `COc1cccc(S(=O)(=O)NCc2sc(-c3ccccc3)nc2C)c1`: the IRF reporter stood at 0.922 ± 0.059. As for `CCOC(=O)c1cc(-c2ccccc2)sc1NC(=O)C(C)(C)C`, the IRF reporter was 0.945 ± 0.055. In the case of `CC(C)(O)C#Cc1ccccn1` it was 0.916 ± 0.05. Take `COc1ccc(CC(C)N2CCN(c3cccc(C)c3C)CC2)cc1OC` (stereo not given): the IRF reporter stood at 0.787 ± 0.056.

On to `C[C@]1(O)C[C@@H](c2nc(-c3ccc4ccc(-c5ccccc5)nc4c3)c3c(N)nccn32)C1`, for which the IRF reporter amounted to 0.593 ± 0.055. Consider `Cc1ccc(C2=NN3C(=N)C(=Cc4c[nH]c5ccccc45)C(=O)N=C3S2)cc1`, for which the IRF reporter was found to be 0.974 ± 0.024. The figure for `CN1CCN(C2=C(Cl)C(=O)N(c3cccc(Cl)c3)C2=O)CC1` is 0.465 ± 0.022; for `CC1CCc2nc(NC(=O)C3CCCN3S(C)(=O)=O)sc2C1` (stereo not given) it is 0.983 ± 0.045. For `C=CCn1c(SCC(=O)NCCN2CCOCC2)nc2sc3c(c2c1=O)CCC3`, the IRF reporter came out at 1.02 ± 0.081. Take `CC1(C)CC(NC(=O)c2cccnc2-c2nc3ccccc3s2)CC(C)(C)N1`: the IRF reporter amounted to 0.892 ± 0.048. In the case of `CC(C)(C)C(=O)NCc1cccnc1-c1cccnc1` it was 0.972 ± 0.052; in that of `COc1cc2c(cc1OC)C(=S)NC1(CCCC1)C2`, 0.962 ± 0.04; in that of `COC(=O)c1ccccc1NC(=O)CCc1ccc(Oc2cc([N+](=O)[O-])cc([N+](=O)[O-])c2)cc1`, 0.431 ± 0.054. Turning to `CC(O)(CNC(=O)NCc1ccc(F)cc1)c1ccc(-c2ccccc2)cc1` (stereo not given), the IRF reporter was found to be 1.08 ± 0.056. The figure for `CCn1c2ccccc2c2cc(CNCCc3ccc(OC)cc3)ccc21` is 0.479 ± 0.11; for `CN(C)c1nc(CNS(C)(=O)=O)nc(N2CCCCC2)n1` it is 0.991 ± 0.044; for `O=C(NCCC(CCO)c1ccccc1)c1cccc(Br)c1` (stereo not given) it is 0.653 ± 0.031. In the case of `CCn1c(C=Nn2cnnc2)nc2ccccc21` it was 0.972 ± 0.23; in that of `COc1c(O)cc(O)cc1O`, 1.07 ± 0.069; in that of `O=C(NN=Cc1c(O)ccc2ccccc12)c1ccncc1`, 0.75 ± 0.11. The figure for `COc1cc(C=NN2C(=O)c3cccc4cccc(c34)C2=O)cc(Br)c1OC` is 1.01 ± 0.032; for `CC(=O)OCCN(CCOC(C)=O)c1c(C)[nH]c(=O)[nH]c1=O` it is 0.976 ± 0.05; for `CC(C)C(=O)c1c(C(C)C)nn2ccccc12` it is 0.808 ± 0.076. For `Cn1c(=O)cc(N2CCC[C@@H](N)C2)n(Cc2cc(F)ccc2C#N)c1=O`, the IRF reporter came to 0.225 ± 0.013. As for `Cc1onc(-c2ccccc2)c1-c1ccc(S(N)(=O)=O)cc1`, the IRF reporter turned out to be 1.02 ± 0.031.

Take `CC(C)(C(=O)O)c1ccc(C(O)CCCN2CCC(C(O)(c3ccccc3)c3ccccc3)CC2)cc1.Cl` (stereo not given): the IRF reporter came out at 0.924 ± 0.029. As for `COc1cccc(N2C(=O)CN(Cc3ccccc3)C3CS(=O)(=O)CC32)c1` (stereo not given), the IRF reporter worked out at 0.322 ± 0.034. For `c1ccc(CCn2c(COc3ccccc3)nc3ccccc32)cc1`, the IRF reporter worked out at 1.21 ± 0.043.

These data come from the supplement of paper PMC10646978.
